# Assay results: PubChem BioAssay
# The source made the active and inactive calls. Unless noted, no rule for the calls is given here.
# Legend:
# [1] = tested on: Wnt5a (protein binding on small-molecule microarray); test: Wnt5a binders on small-molecule microarray, primary screen, biophysical, 635/667 nm fluorescence (AID 1142); conditions: 635 nm fluorescence, higher = more signal;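 also: fluorescence read at 667 nm with signal to noise per printed feature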
# [2] = cell viability in Huh7 cells, primary screen, cytotoxicity control for HCV replication inhibitor project, CellTiter-Glo luminescence, basal, 48 h (AID 1143); conditions: Huh7 HCV replicon, higher = more signal, called active from +8 up or from −8 down;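 also: Huh7 hepatoma cells carrying a hepatitis C replication reporter with no stimulus; test concentration not given here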
# [3] = P. aeruginosa biofilm formation inhibitors, primary screen, PAO1 strain, BacTiter-Glo luminescence, LB-PBS (AID 1144); conditions: 12 h, higher = more signal
# [4] = CREB reporter modulators without forskolin, primary screen, cell-based, PC12, CRE-LacZ reporter, unstimulated (AID 1145); conditions: no forskolin, luminescence, 4.5 h, higher = more signal, called active from +8 up or from −8 down
# [5] = CREB reporter modulators under forskolin, primary screen, cell-based, PC12, CRE-LacZ reporter, forskolin-stimulated (AID 1146); conditions: luminescence, 4.5 h, higher = more signal, called active from +8 up or from −8 down;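 also: PC12 cells with 6xCRE LacZ reporter stimulated by forskolin 10 µM; beta-galactosidase reporter signal reflecting CREB driven transcription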
# [6] = target: Streptavidin (Streptomyces avidinii) (UniProt P22629); test: streptavidin binders on small-molecule microarray, primary screen, artefact control for SMM compound annotation, biophysical, 635/667 nm fluorescence (AID 1147); conditions: streptavidin binding, higher = more signal;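 also: signal reflects streptavidin binding to arrayed compounds as a control protein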
# [7] = small-molecule binders of probe aInhba, primary screen, biochemical, small-molecule microarray, 635/667 nm fluorescence (AID 1148); conditions: higher = more signal;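 also: score merges 667nm spot fluorescence with signal-to-noise for antibody binding to printed compounds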
# Torsin-1A (Homo sapiens) [8] = target: Torsin-1A (Homo sapiens) (UniProt O14656); test: torsin A binders from cell lysate, primary screen, small-molecule microarray, wild-type, 635/667 nm (AID 1149); conditions: COS7 hTOR1A-WT lysate, 635 nm fluorescence, higher = more signal
# Torsin-1A (Homo sapiens) [9] = target: Torsin-1A (Homo sapiens) (UniProt O14656); test: small-molecule binders of mutant TOR1A in lysate, primary screen, cell lysate, small-molecule microarray, COS7 lysate, 635/667 nm fluorescence (AID 1150); conditions: COS7 hTOR1A mutant lysate, 635 nm fluorescence, higher = more signal;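 also: score pools 667 nm emission and signal to noise measuring lysate protein binding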
# [10] = tested on: Sonic hedgehog protein (Shh); test: small-molecule binders of Shh protein, primary screen, biochemical, small-molecule microarray, 635/667 nm fluorescence (AID 1151); conditions: small-molecule microarray binding, 635 nm fluorescence; higher = more signal;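 also: Shh protein binding to compounds spotted on small-molecule microarray slides; score combines spot fluorescence intensity with signal-to-noise across triplicate slides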
# [11] = E. coli DRC41 culture turbidity changes, primary screen, E. coli filamentation inducer project, strain DRC41, OD650, 48 h (AID 1152);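 also: E. coli MC1000 strain DRC41 lacking acrAB efflux pump and sulA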; conditions: E. coli DRC41 (acrAB sulA), higher = more signal, called active from +8 up or from −8 down
# [12] = small-molecule binders of probe aLefty1, primary screen, biochemical, small-molecule microarray, 635/667 nm fluorescence (AID 1153); conditions: higher = more signal;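 also: score merges spot fluorescence with signal-to-noise ratio from the scanned slide images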
# [13] = PSAC antagonists in infected red cells, primary screen, cell-based, P. falciparum Indochina, OD700, 1 h (AID 1154); conditions: P. falciparum Indochina infected RBC osmotic lysis, higher = more signal, called active from +8 up or from −8 down
# [14] = PSAC antagonists in infected red cells, primary screen, cell-based, P. falciparum Indochina, OD700, 2 h (AID 1155);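 also: lysis reports solute entry through the parasite surface anion channel PSAC; channel blockers reduce lysis of infected cells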; conditions: P. falciparum Indochina infected erythrocytes, osmotic lysis OD700; higher = more signal, called active from +8 up or from −8 down
# [15] = osmotic lysis modulators in infected erythrocytes, primary screen, PSAC antagonist project, cell-based, P. falciparum Indochina, OD700, 3 h (AID 1156); conditions: higher = more signal, called active from +8 up or from −8 down
# [16] = PSAC antagonists in infected red cells, primary screen, cell-based, P. falciparum Indochina, OD700, 18 h (AID 1157); conditions: P. falciparum Indochina infected erythrocytes, osmotic lysis OD700, 18 h; higher = more signal, called active from +8 up or from −8 down
# [17] = modulators of S6 phosphorylation in cells, primary screen, cell-based, A549, cytoblot, luminescence, serum-stimulated (AID 1158); conditions: A549 phospho-S6 cytoblot, 5 h, higher = more signal;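 also: serum-stimulated A549 lung adenocarcinoma cells; signal is phosphorylated S6 detected by cytoblot immunostaining with HRP secondary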
# [18] = target: NADPH oxidase 2 (Homo sapiens) (UniProt P04839); test: NOX2-dependent H2O2 signal modulators, primary screen, NOX inhibitor project, cell-based, HEK293-NOX2, PMA-stimulated, Amplex Red fluorescence (AID 1159); conditions: 45 min, higher = more signal, called active from +8 up or from −8 down; also: test concentration not given here
# [19] = target: NADPH oxidase 4 (Homo sapiens) (UniProt Q9NPH5); test: NOX4-dependent H2O2 signal modulators, primary screen, NOX inhibitor project, cell-based, HEK293-NOX4, tetracycline-induced, Amplex Red fluorescence (AID 1160); conditions: 45 min, higher = more signal, called active from +8 up or from −8 down
# [20] = target: NADPH oxidase 5 (Homo sapiens) (UniProt Q96PH1); test: NOX5-dependent H2O2 signal modulators, primary screen, NOX inhibitor project, cell-based, HEK293-NOX5, Amplex Red fluorescence (AID 1161); conditions: HEK293-NOX5, ionomycin, 45 min, higher = more signal
# Chain of NADPH oxidase 5 (Homo sapiens) (Q96PH1 whole entry, looked up): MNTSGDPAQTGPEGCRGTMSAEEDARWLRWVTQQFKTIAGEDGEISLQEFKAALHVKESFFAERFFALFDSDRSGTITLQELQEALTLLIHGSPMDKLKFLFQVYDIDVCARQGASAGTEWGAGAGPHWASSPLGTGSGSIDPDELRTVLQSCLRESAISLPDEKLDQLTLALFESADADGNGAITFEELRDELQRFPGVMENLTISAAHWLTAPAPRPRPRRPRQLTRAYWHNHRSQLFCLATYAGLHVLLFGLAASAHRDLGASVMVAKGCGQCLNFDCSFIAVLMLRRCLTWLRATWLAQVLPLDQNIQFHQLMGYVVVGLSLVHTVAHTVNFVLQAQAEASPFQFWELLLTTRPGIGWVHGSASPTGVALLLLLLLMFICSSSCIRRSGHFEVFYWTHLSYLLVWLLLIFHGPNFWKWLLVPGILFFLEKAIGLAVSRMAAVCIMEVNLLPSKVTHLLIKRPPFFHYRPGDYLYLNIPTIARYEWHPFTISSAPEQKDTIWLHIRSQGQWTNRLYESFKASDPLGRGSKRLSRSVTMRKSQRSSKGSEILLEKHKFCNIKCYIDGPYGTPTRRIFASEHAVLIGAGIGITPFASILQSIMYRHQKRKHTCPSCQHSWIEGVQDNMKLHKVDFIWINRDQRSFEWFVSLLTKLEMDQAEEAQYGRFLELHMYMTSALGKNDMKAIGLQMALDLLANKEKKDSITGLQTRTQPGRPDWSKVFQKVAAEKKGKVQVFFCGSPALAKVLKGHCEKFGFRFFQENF
# Chain of NADPH oxidase 4 (Homo sapiens) (Q9NPH5 whole entry, looked up): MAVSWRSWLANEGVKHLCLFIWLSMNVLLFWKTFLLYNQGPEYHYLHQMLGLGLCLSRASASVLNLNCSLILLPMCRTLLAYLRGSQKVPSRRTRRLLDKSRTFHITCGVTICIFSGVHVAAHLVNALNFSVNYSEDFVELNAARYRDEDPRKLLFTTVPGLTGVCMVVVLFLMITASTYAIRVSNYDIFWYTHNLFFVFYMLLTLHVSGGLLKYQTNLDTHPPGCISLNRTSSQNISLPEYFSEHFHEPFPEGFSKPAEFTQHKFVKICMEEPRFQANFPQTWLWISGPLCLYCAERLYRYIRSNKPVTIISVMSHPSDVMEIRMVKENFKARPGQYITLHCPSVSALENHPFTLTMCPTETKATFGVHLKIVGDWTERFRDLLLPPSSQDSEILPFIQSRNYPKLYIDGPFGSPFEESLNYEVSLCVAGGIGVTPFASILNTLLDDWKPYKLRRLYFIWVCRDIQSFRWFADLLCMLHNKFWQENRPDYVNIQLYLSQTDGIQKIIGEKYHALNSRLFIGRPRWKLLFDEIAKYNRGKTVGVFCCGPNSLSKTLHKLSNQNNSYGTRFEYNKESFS
# Chain of NADPH oxidase 2 (Homo sapiens) (P04839 whole entry, looked up): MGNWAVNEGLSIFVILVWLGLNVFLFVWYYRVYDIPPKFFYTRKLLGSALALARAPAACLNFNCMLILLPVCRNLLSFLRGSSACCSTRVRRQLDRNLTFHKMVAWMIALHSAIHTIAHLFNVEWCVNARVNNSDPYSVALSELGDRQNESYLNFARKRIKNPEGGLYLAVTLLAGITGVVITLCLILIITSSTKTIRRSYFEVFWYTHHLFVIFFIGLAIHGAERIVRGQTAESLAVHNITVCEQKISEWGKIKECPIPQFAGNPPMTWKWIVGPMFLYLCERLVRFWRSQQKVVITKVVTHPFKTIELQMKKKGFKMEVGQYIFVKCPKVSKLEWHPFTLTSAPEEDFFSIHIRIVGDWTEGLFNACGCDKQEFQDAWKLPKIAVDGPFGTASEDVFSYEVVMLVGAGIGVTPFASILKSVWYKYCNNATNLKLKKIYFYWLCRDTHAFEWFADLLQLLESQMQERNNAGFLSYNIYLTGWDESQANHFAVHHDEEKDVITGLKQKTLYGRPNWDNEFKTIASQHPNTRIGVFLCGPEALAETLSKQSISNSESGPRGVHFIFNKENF
# Chain of Torsin-1A (Homo sapiens) (O14656 whole entry, looked up): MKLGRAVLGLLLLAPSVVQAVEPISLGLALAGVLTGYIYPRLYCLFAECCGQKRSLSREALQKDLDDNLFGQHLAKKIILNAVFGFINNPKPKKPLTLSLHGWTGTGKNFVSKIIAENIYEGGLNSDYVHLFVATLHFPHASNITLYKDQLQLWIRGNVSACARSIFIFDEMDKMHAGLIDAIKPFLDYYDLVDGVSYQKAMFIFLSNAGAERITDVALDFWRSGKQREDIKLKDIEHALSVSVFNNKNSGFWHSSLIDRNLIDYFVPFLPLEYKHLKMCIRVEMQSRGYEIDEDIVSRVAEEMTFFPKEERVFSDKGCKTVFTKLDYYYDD
# Chain of Streptavidin (Streptomyces avidinii) (P22629 whole entry, looked up): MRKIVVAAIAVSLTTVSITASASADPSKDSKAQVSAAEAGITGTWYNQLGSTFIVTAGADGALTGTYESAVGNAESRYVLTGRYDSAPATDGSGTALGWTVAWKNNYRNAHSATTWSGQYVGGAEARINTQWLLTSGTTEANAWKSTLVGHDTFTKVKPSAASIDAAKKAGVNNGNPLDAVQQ
structure (smiles),measurement,setting,value
CC(C)=CCCC(C)=CCON=C1C[C@@H](O)[C@@H](O)[C@@H]2[C@@H]3C(=O)N(C(C)(C)C)C(=O)[C@@H]3CC[C@@H]12,composite z-score,[1],-0.0529
same,z-score,[2],-0.813 (inactive)
same,z-score,[3],-0.408 (inactive)
same,z-score,[4],1.6 (inactive)
same,z-score,[5],0.585 (inactive)
same,composite z-score,[6],-0.125
same,composite z-score,[7],-0.293
same,composite z-score,Torsin-1A (Homo sapiens) [8],0.244
same,composite z-score,Torsin-1A (Homo sapiens) [9],0.764
same,composite z-score,[10],0.711
same,z-score,[11],-1.31 (inactive)
same,composite z-score,[12],0.167
same,z-score,[13],1.43 (inactive)
same,z-score,[14],0.761 (inactive)
same,z-score,[15],0.916 (inactive)
same,z-score,[16],0.821 (inactive)
same,z-score,[17],-0.227
same,z-score,[18],-1.14 (inactive)
same,z-score,[19],-1.2 (inactive)
same,z-score,[20],-0.411
CCOC(=O)[C@H](Cc1ccccc1)NC(=O)CCC1CC(OC(=O)NCc2ccc3c(c2)OCO3)CC2(CCCC(COC(=O)NCCC(C)C)O2)O1 (stereo not given in full),composite z-score,[1],0.403
same,z-score,[2],-1.05 (inactive)
same,z-score,[3],-0.749 (inactive)
same,z-score,[4],-0.254 (inactive)
same,z-score,[5],0.0924 (inactive)
same,composite z-score,[6],0.789
same,composite z-score,[7],0.0471
same,composite z-score,Torsin-1A (Homo sapiens) [8],0.399
same,composite z-score,Torsin-1A (Homo sapiens) [9],0.418
same,composite z-score,[10],1.74
same,z-score,[11],0.241 (inactive)
same,composite z-score,[12],-0.0162
same,z-score,[13],25.3 (active)
same,z-score,[14],11.5 (active)
same,z-score,[15],1.26 (inactive)
same,z-score,[16],1.5 (inactive)
same,z-score,[17],0.274
same,z-score,[18],1.3 (inactive)
same,z-score,[19],0.25 (inactive)
same,z-score,[20],0.277
C#CCCCON=C1C[C@@H](O)[C@@H](O)[C@@H]2[C@@H]3C(=O)N(CCC(=O)OCC)C(=O)[C@@H]3CC[C@H]12,composite z-score,[1],0.104
same,z-score,[2],-1.42 (inactive)
same,z-score,[3],1.11 (inactive)
same,z-score,[4],-0.295 (inactive)
same,z-score,[5],0.783 (inactive)
same,composite z-score,[6],0.873
same,composite z-score,[7],-0.0736
same,composite z-score,Torsin-1A (Homo sapiens) [8],0.0183
same,composite z-score,Torsin-1A (Homo sapiens) [9],0.36
same,composite z-score,[10],1.65
same,z-score,[11],0.756 (inactive)
same,composite z-score,[12],0.105
same,z-score,[13],1.08 (inactive)
same,z-score,[14],-1.4 (inactive)
same,z-score,[15],0.792 (inactive)
same,z-score,[16],-1.51 (inactive)
same,z-score,[17],1.76
same,z-score,[18],-2.03 (inactive)
same,z-score,[19],0.213 (inactive)
same,z-score,[20],-0.949
CCN1C(=O)[C@H]2[C@H]3[C@H](O)[C@H](O)CC(=NOCC(C)C)[C@@H]3CC[C@H]2C1=O,composite z-score,[1],-0.111
same,z-score,[2],-0.101 (inactive)
same,z-score,[3],0.258 (inactive)
same,z-score,[4],-0.929 (inactive)
same,z-score,[5],-0.2 (inactive)
same,composite z-score,[6],0.017
same,composite z-score,[7],0.038
same,composite z-score,Torsin-1A (Homo sapiens) [8],0.729
same,composite z-score,Torsin-1A (Homo sapiens) [9],0.634
same,composite z-score,[10],1.31
same,z-score,[11],-1.87 (inactive)
same,composite z-score,[12],-0.245
same,z-score,[13],0.344 (inactive)
same,z-score,[14],0.365 (inactive)
same,z-score,[15],0.456 (inactive)
same,z-score,[16],0.379 (inactive)
same,z-score,[17],-0.126
same,z-score,[18],0.603 (inactive)
same,z-score,[19],0.324 (inactive)
same,z-score,[20],-0.654
COC(=O)CC=C[C@@H](C)[C@@H](C=NO[C@@H]1O[C@H](COC(C)=O)[C@@H](OC(C)=O)[C@H](OC(C)=O)[C@H]1OC(C)=O)NS(=O)(=O)c1ccc(C)cc1,composite z-score,[1],-0.0003
same,z-score,[2],0.0322 (inactive)
same,z-score,[3],-0.202 (inactive)
same,z-score,[4],7.64 (inactive)
same,z-score,[5],1.02 (inactive)
same,composite z-score,[6],-0.909
same,composite z-score,[7],0.0086
same,composite z-score,Torsin-1A (Homo sapiens) [8],0.514
same,composite z-score,Torsin-1A (Homo sapiens) [9],0.311
same,composite z-score,[10],0.629
same,z-score,[11],-0.673 (inactive)
same,composite z-score,[12],-0.397
same,z-score,[13],0.683 (inactive)
same,z-score,[14],0.54 (inactive)
same,z-score,[15],1.1 (inactive)
same,z-score,[16],0.294 (inactive)
same,z-score,[17],-0.448
same,z-score,[18],0.837 (inactive)
same,z-score,[19],0.968 (inactive)
same,z-score,[20],0.569
C=CC[C@@H]1C=C[C@H](ON=C[C@@H](C)[C@H](OCc2ccccc2)C(C)C)[C@@H](CO)O1,composite z-score,[1],-0.2
same,z-score,[2],-1.39 (inactive)
same,z-score,[3],0.787 (inactive)
same,z-score,[4],1.31 (inactive)
same,z-score,[5],0.3 (inactive)
same,composite z-score,[6],-1.32
same,composite z-score,[7],-0.238
same,composite z-score,Torsin-1A (Homo sapiens) [8],-0.617
same,composite z-score,Torsin-1A (Homo sapiens) [9],-0.396
same,composite z-score,[10],-0.119
same,z-score,[11],-0.144 (inactive)
same,composite z-score,[12],-0.193
same,z-score,[13],1.64 (inactive)
same,z-score,[14],0.0178 (inactive)
same,z-score,[15],-0.667 (inactive)
same,z-score,[16],0.197 (inactive)
same,z-score,[17],-0.544
same,z-score,[18],-0.55 (inactive)
same,z-score,[19],-0.301 (inactive)
same,z-score,[20],-1.48
CC(CCC(=O)OC[C@H]1O[C@H](C#Cc2ccccc2)C=C[C@@H]1Oc1ccc(C)cc1)=NO[C@H](C)c1cn([C@H](CO)Cc2ccccc2)nn1,composite z-score,[1],-0.313
same,z-score,[2],-0.874 (inactive)
same,z-score,[3],0.195 (inactive)
same,z-score,[4],0.15 (inactive)
same,z-score,[5],1.15 (inactive)
same,composite z-score,[6],0.0184
same,composite z-score,[7],-0.149
same,composite z-score,Torsin-1A (Homo sapiens) [8],-0.234
same,composite z-score,Torsin-1A (Homo sapiens) [9],0.683
same,composite z-score,[10],0.327
same,z-score,[11],-0.757 (inactive)
same,composite z-score,[12],-0.243
same,z-score,[13],14.6 (active)
same,z-score,[14],2.79 (inactive)
same,z-score,[15],1.47 (inactive)
same,z-score,[16],1 (inactive)
same,z-score,[17],-1.01
same,z-score,[18],-1.26 (inactive)
same,z-score,[19],0.432 (inactive)
same,z-score,[20],0.32
C=CC1=C[C@H](O)[C@@H]2O[C@@H]2C12OCCCO2,composite z-score,[1],0.398
same,z-score,[2],0.17 (inactive)
same,z-score,[3],0.658 (inactive)
same,z-score,[4],-0.0732 (inactive)
same,z-score,[5],0.197 (inactive)
same,composite z-score,[6],0.281
same,composite z-score,[7],-0.0695
same,composite z-score,Torsin-1A (Homo sapiens) [8],0.468
same,composite z-score,Torsin-1A (Homo sapiens) [9],0.752
same,composite z-score,[10],-0.262
same,z-score,[11],0.104 (inactive)
same,composite z-score,[12],-0.275
same,z-score,[13],-0.179 (inactive)
same,z-score,[14],0.191 (inactive)
same,z-score,[15],-0.264 (inactive)
same,z-score,[16],-0.121 (inactive)
same,z-score,[17],-0.495
same,z-score,[18],-1.11 (inactive)
same,z-score,[19],0.617 (inactive)
same,z-score,[20],0.629
CC[C@@H](c1ccccc1)n1c(=O)n2n(c1=O)[C@H]1[C@H](O)[C@@H]3O[C@@H]3C(=NOC[C@@H](O)COCc3ccco3)[C@H]1CC2,composite z-score,[1],0.112
same,z-score,[2],0.456 (inactive)
same,z-score,[3],0.232 (inactive)
same,z-score,[4],0.704 (inactive)
same,z-score,[5],0.427 (inactive)
same,composite z-score,[6],-0.715
same,composite z-score,[7],-0.257
same,composite z-score,Torsin-1A (Homo sapiens) [8],-0.354
same,composite z-score,Torsin-1A (Homo sapiens) [9],-0.517
same,composite z-score,[10],1.07
same,z-score,[11],-0.389 (inactive)
same,composite z-score,[12],-0.89
same,z-score,[13],1.34 (inactive)
same,z-score,[14],-0.339 (inactive)
same,z-score,[15],-0.18 (inactive)
same,z-score,[16],-0.381 (inactive)
same,z-score,[17],0.225
same,z-score,[18],-0.892 (inactive)
same,z-score,[19],0.796 (inactive)
same,z-score,[20],1.36
